Molecules are shown by their SMILES.

In the assay the test system is Perkinsus marinus PRA240. Kind of assay: ATP content (proliferation) relative to DMSO control; higher = more parasite growth (less inhibition). Conditions: 20 µM; 4 days. The procedure: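 Perkinsus marinus PRA240 trophozoites (2-5x10^6 cells/ml, 100 µl, 96-well) were exposed once to MMV Malaria Box compounds at 20 µM (0.1% DMSO) in triplicate. ATP content (ATPlite bioluminescence) was read at day 4 post-exposure and normalised to DMSO + cells control wells (100% activity). Compounds were identified by joining plate and well to the Malaria Box list.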
The compound `CCOc1ccc2c(c1)CN(Cc1ccc(Cl)cc1)CO2` gave an ATP content of 155%.
Next, `CCOc1ccccc1CN1CCc2nc3cc(C(C)(C)C)nn3c(O)c2C1`: 51.7%; `Oc1ccccc1CN1CCN(C(c2ccccc2)c2ccccc2)CC1`: 128%; `O=C(Nc1ccc(C23CC4CC(CC(c5ccccc5)(C4)C2)C3)cc1)c1cccs1`: 68.7%.
`Clc1ccc2c(N3CCCC3)ccnc2c1`: the ATP content amounted to 91%.
The result for `CCN(CC)CCCNc1nc(-c2ccc(Cl)cc2)nc2ccccc12` reads 99.6%.
`O=C1CC(O)(C(F)(F)C(F)(F)F)Oc2ccccc21` (configuration not stated) came in with an ATP content of 34.8%.
`CN1CCN(c2nc(Nc3ccc(O)cc3)nc3ccccc23)CC1` displayed an ATP content of 114%.
Next, `Nc1ccn(C2O[C@H](CO)[C@@H](O)[C@H]2O)c(=O)n1` (some centres not stated): 132%; `COc1ccc2nc(C)cc(Nc3ccc(Cl)cc3)c2c1`: 103%.
Next, `O=C(Nc1ccc(-c2nc3cc(NC(=O)c4ccc(Cl)cc4)ccc3[nH]2)cc1)c1ccc(Cl)cc1`: 141%; `CN1c2ccccc2N(C)C1c1ccc2c(c1)OCO2`: 87.3%.
Next, `C=C(C)CCC(C)N1CCC(N2CCC(C(=O)NCCc3ccccc3)CC2)CC1` (configuration not stated): 90%; `CCOC(=O)c1cnc2c(CC)cccc2c1O`: 80.1%.
With `COc1ccc(C(=O)Nc2ccc(Cl)cc2C(=O)Nc2ccncc2)cc1`, the ATP content turned out to be 106%.
Next, `Oc1c2c(nc3cc(-c4ccccc4)nn13)CCCC2`: 47.5%; `O=C(NC1CCN(Cc2ccccc2)CC1)c1cc(C(=O)NC2CCN(Cc3ccccc3)CC2)cc(C(=O)NC2CCN(Cc3ccccc3)CC2)c1`: 90.4%.
Next, `CCCCNc1nc(NC(C)(C)C)nc(NC(C)(C)C)n1`: 116%; `OC(CNCC1CCCO1)Cn1c2ccc(Cl)cc2c2cc(Cl)ccc21` (configuration not stated): 142%; `COc1cc(SC)ccc1C(=O)N1CCCC(C)C1` (configuration not stated): 134%.
`O=C(NC(c1ccccc1)c1ccc2cccnc2c1O)c1ccccc1` (configuration not stated) registered an ATP content of 26.3%.
The result for `COc1ccc(Nc2nc(NCc3ccccc3)c3ccccc3n2)cc1` reads 103%; that for `CCOc1cc2c(cc1OCC)C(c1cc(C)c(O)c(C)c1)NCC2` (configuration not stated), 133%.
The result for `CCCCCCC(O)(c1ccc(F)cc1)C(CN1CCOCC1)c1ccccc1` (configuration not stated) reads 127%.
Regarding `CC(C)(C)CC(C)(C)NCC(O)COc1ccc2c(c1)CCC2` (configuration not stated), the ATP content is 114%.
The result for `O=C1c2ccccc2-c2nnc(-c3ccc(Br)cc3)cc21` reads 67.7%; that for `CC1CC2=C(CC1CNCCCN(C)C)C(C)(C)CCC2` (configuration not stated), 119%; that for `COc1ccc(-c2nc(N3CCN(C(=O)C4CCCCC4)CC3)c3c4c(sc3n2)CCCC4)cc1`, 69.7%.
In turn, `O=C(NCC1Cc2cccc(-c3ccncc3)c2O1)c1csc2c1CCCC2` (configuration not stated) came in with an ATP content of 114%.
Take `Cc1ccc(-c2nc3ccccc3o2)cc1NCc1cc(Cc2ccccc2)ccc1O`: the ATP content was 77.3%.
Next, `CC(C)(C)c1ccc(C2CC3=Nc4ccccc4N(C(=O)c4ccccc4Cl)C(c4ccc(F)cc4)C3=C(O)C2)cc1` (configuration not stated): 129%; `COc1ccc(CNC2CCN(c3ccc(NC(=O)c4cccc(Cl)c4)cc3)CC2)cc1OC`: 102%.
Next, `CCN(CC)CCNc1ncnc2c1[nH]c1ccc(Br)cc12`: 141%; `Cc1ccc(Nc2nc(N)c3ccccc3n2)cc1Cl`: 4.69%; `COc1cccc(O)c1CN1CCC2(CCCN(Cc3ccc(F)cc3)C2)C1` (configuration not stated): 70.7%.
As for `COc1cc(C(=O)Nc2nc3c(cc4c5c(cccc53)CC4)s2)cc(OC)c1OC`, the ATP content stood at 89.8%.
With `N=c1n(CCN2CCCCC2)c2ccccc2n1CC(O)c1cccc(Br)c1` (configuration not stated), the ATP content turned out to be 116%.

The record behind these values is the supplement of paper PMC4206467.
